Common to all, as to assay: NCI-60 one-dose screen, 48 h (100 = growth as untreated, 0 = no growth, -100 = all killed)
Conditions in all cases: 10 µM unless noted

Assay [1] relates to NCI-H23 lung.
In assay [2] the test system is NCI-H226 lung.
The subject of assay [3] is NCI-H322M lung.
The subject of assay [4] is HOP-62 NSCLC.
Assay [5] has as its system NCI-H460 lung.
The subject of assay [6] is HOP-92 NSCLC.
Assay [7] concerns NCI-H522 lung.
Assay [8] has as its system A549/ATCC NSCLC.
For assay [9], the system named is 786-0 renal.
Assay [10] concerns COLO 205 colon.
In assay [11] the test system is DU-145 prostate.
In assay [12] the test system is K-562 leukemia.
The subject of assay [13] is MALME-3M melanoma.
Assay [14] deals with MDA-MB-231 breast.
Assay [15] relates to RXF 393 renal.
The subject of assay [16] is SF-268 CNS.
In assay [17] the test system is SF-295 CNS.
Assay [18] has as its system SF-539 CNS.
In assay [19] the test system is UACC-257 melanoma.
Assay [20] concerns M14 melanoma.

About 83,000 compounds went through this panel and 20% of them were active in at least one assay; those are over-represented in the sample as a whole.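 The endpoint reported here, percent growth, reads 100 for growth as untreated, 0 for no net growth and -100 for all cells dead.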 Values without a mark were called inactive. Active and inactive are the calls of the source. How the source made its calls: active means growth percent below 10; inactive means the rest.

As for `CC(C)CCC[C@@H](C)[C@H]1CC[C@H]2[C@@H]3CC=C4N(c5ccccc5)C(=O)CC[C@]4(C)[C@H]3CC[C@]12C`, the growth is 97.2% in assay [1]; 99.2% in assay [2]; 98.3% in assay [3]; 98.8% in assay [4]; 111% in assay [5]; 60.2% in assay [6]. Besides, the growth in assay [7] is 94.1%; in [8] it was 97.4%; in assay [9], 93.9%; in assay [10], 97.9%; in assay [11], 103%; in assay [12] it was 103%. The growth in [13] was 97.8%; in [14], 111%; in assay [15], 103%; in [16] it was 99.3%; in assay [17], 99%; in assay [18], 101%. The growth in [19] was 105%; in assay [20], 96.1%.

For the molecule `COc1ccc2c(c1)O/C(=C/c1ccc(OCC(=O)Nc3ccc(S(N)(=O)=O)cc3)cc1)C2=O`, the growth in [1] was 100%; in [2], 86.9%; in assay [3] it was 97.8%; in assay [4], 104%; in [5], 101%; in [6], 91.4%. In addition, the growth was 80.7% in assay [7]; 88.5% in assay [8]; 96.7% in assay [9]; 114% in assay [10]; 101% in assay [11]; 85.7% in assay [12]. Moreover, the growth in [13] is 111%; in assay [14] it was 94.7%; in assay [15], 97.2%; in [16] it was 94.8%; in [17] it was 106%; in [18], 97.7%. Moreover, the growth in assay [19] and in assay [20] was 102% in each case.

With `COC1=C(OC)C(=O)C=CC1=O`, the growth is 111% in [1]; 107% in [2]; 101% in assay [3]; 117% in [4]; 118% in [5]; 110% in assay [6]. For the same molecule, the growth is 63.7% in assay [7]; 109% in [8]; 103% in [9]; 99.8% in [10]; 114% in assay [11]; 7.24% (active) in [12]. Also, the growth in [13] is 114%; in assay [14], 101%; in assay [15], 114%; in assay [16] it was 109%; in assay [17], 113%; in [18], 110%. For the same molecule, the results for the growth in [19] and in [20] were 110% and 116%, respectively.

In the case of `Cc1ccc2c(c1)Nc1ccc(C)cc1C2(C)C`, the growth in assay [1] is 94.9%; in assay [2], 98.3%; in assay [3], 114%; in [4] it was 78.9%; in assay [5], 109%; in assay [6], 81.1%. The growth is 68% in assay [7]; 93.1% in assay [8]; 84.7% in [9]; 84.3% in [10]; 107% in [11]; 97.4% in [12]. Further, the growth in assay [13] was 98.9%; in [14] it was 114%; in [15], 101%; in [16], 105%; in assay [17] it was 101%; in assay [18] it was 95.7%. Moreover, the results for the growth in assay [19] and in assay [20] were 110% and 98.2%, respectively.

Consider `CC(=O)n1cc(/C=C2\N=C(c3ccc(Cl)cc3)N(c3ccc(S(=O)(=O)Nc4nccs4)cc3)C2=O)c2ccccc21`, for which the growth in assay [1] was 89%; in [2], 94.7%; in assay [3], 85.8%; in assay [4], 97.6%; in assay [5], 82.1%; in assay [6] it was 95.9%. The growth in assay [7] is 60%; in assay [8], 91%; in [9], 88.6%; in assay [10], 115%; in [11] it was 102%; in [12], 59.6%. Moreover, the growth in [13] is 120%; in assay [14] it was 95.5%; in [15] it was 86.7%; in assay [16] it was 83%; in assay [17] it was 85.6%; in [18] it was 90.6%. Further, the growth was 99.7% in [19] and 83.4% in [20].

Take `c1ccc(-c2nc3sc(C(c4ccccc4)c4ccccc4)nn3c2-c2ccccc2)cc1`: the growth in [1] is 92.2%; in [2], 99.6%; in [3], 93.6%; in assay [4] it was 89.9%; in [5] it was 95.6%; in [6], 77.9%. For the same molecule, the growth is 95.3% in assay [7]; 85.3% in assay [8]; 94.9% in assay [9]; 86.8% in assay [10]; 99.9% in assay [11]; 106% in [12]. The growth in assay [13] is 86.4%; in assay [14], 97.8%; in assay [15], 109%; in assay [16], 92.6%; in assay [17] it was 98.6%; in assay [18] it was 98%. The values for the growth in [19] and in assay [20] were 92.2% and 92%, respectively.

Regarding `O=C(NCCNc1nccc(-c2c(-c3cccc(O)c3)nc3sccn23)n1)c1ccccc1O`, the growth is 57.4% in assay [1]; 80.5% in [2]; 72.3% in assay [3]; 114% in assay [4]; 57% in assay [5]; 59.9% in [6]. For the same molecule, the growth was 29% in assay [7]; 43.3% in assay [8]; 64.6% in [9]; 66.5% in assay [10]; 67.2% in assay [11]; 40.5% in assay [12]. Further, the growth is 14.6% in assay [13]; 48.4% in [14]; 50.9% in [15]; 62.5% in assay [16]; 46.4% in assay [17]; 61.9% in assay [18]. Moreover, the values for the growth in [19] and in assay [20] were 14.8% and 16.7%, respectively.

Consider `O=c1c2ccccc2sc2c(N3CCCC3)nc3ccccc3c12`, for which the growth in assay [1] was 88.7%; in [2], 81.3%; in [3], 110%; in [4] it was 97.7%; in assay [5], 96.7%; in assay [6] it was 70.8%. In addition, the growth is 100% in assay [7]; 103% in assay [8]; 102% in assay [9]; 116% in assay [10]; 99% in [11]; 86.5% in assay [12]. The growth is 136% in [13]; 90.5% in [14]; 103% in assay [15]; 98.9% in [16]; 115% in assay [17]; 102% in assay [18]. Further, the growth is 106% in assay [19] and 114% in assay [20].

For the origin of these results see PubChem BioAssay (NCI).
